Among the data in PubChem BioAssay are composite z-score values, retold here.

For the first experiment, the target named is Concanavalin-A (Canavalia ensiformis) (UniProt P02866). Kind of experiment: compounds binding concanavalin A lectin – biochemical, small-molecule microarray, Alexa647 label, 635 nm, artefact control for SMM control protein annotation, primary screen (AID 1127).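 Also: z combines 667 nm emission intensity with signal-to-noise across three replicate slides.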 The conditions noted are these: ConA-A647 binding fluorescence, higher = more signal.
Chain of Concanavalin-A (Canavalia ensiformis) (P02866 whole entry, looked up): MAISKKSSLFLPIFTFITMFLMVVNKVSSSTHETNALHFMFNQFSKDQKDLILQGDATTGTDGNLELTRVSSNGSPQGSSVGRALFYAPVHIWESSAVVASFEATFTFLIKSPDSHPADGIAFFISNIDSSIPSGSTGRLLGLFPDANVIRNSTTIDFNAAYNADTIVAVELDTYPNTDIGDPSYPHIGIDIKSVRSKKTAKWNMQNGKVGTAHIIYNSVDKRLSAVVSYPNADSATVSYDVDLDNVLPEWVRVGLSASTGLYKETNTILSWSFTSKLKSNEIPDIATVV
For `CCOC(=O)[C@H](Cc1ccccc1)NC(=O)CCC1CC(OC(=O)NCc2cccc3ccccc23)CC2(CCCC(COC(=O)NCCc3ccccc3OC)O2)O1` (stereo partly specified), the composite z-score stood at 0.879. `O=C1C=C[C@@H](O)[C@@H]2[C@@H]3C(=O)N(c4cccc(Oc5ccccc5)c4)C(=O)[C@@H]3CC[C@@H]12` registered a composite z-score of 0.19. On to `O=C1C=C[C@@H](O)[C@@H]2[C@@H]3C(=O)N(Cc4ccccc4)C(=O)[C@@H]3CC[C@@H]12`, for which the composite z-score stood at 0.619. With `COC(=O)[C@H](C)NC(=O)CCC1CC(OC(=O)NCc2ccc3c(c2)OCO3)CC2(CCCC(COC(=O)NCc3ccccc3)O2)O1` (stereo partly specified), the composite z-score amounted to 0.829. For the compound `COc1ccc(COC(=O)NN=C2C[C@@H](O)[C@@H](O)[C@@H]3[C@@H]4C(=O)N(C(C)(C)C)C(=O)[C@@H]4CC[C@@H]23)cc1`, the composite z-score was 0.632.

Tested on in another experiment: not listed separately
The experiment is described as follows: compounds binding Alexa647 anti-His antibody – biochemical, small-molecule microarray, 635 nm fluorescence, artefact control for SMM control protein annotation, primary screen (AID 1128).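 Also: score merges feature fluorescence with signal-to-noise for each printed compound spot.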 The conditions noted are these: higher = more signal.
The compound `CSCC[C@@H]1NC(=O)CC=C[C@@H](C)COC(=O)[C@H](C)COC1=O` had a composite z-score of -1.14.

The compound `CC1(C)O[C@H]2O[C@H]([C@H](O)CON=C3[C@H]4CCn5c(=O)n(-c6ccccc6)c(=O)n5[C@H]4[C@H](O)[C@@H]4O[C@H]34)[C@H](O)[C@H]2O1` showed a composite z-score of 0.455. Compound `COc1cccc([C@H]2Oc3ccc(OC)cc3C(=NO[C@@H](C)c3cc(-c4c(C)cc(C)cc4C)no3)[C@@H]2O)c1` showed a composite z-score of -0.314. Compound `CC(=O)OC[C@H]1O[C@H](C#CCCc2ccccc2)C=C[C@@H]1OC(C)=O` displayed a composite z-score of 0.538. The compound `CC(C)=CCCC(C)=CCON=C1C[C@@H](O)[C@@H](O)[C@@H]2[C@@H]3C(=O)N(C4CCCCC4)C(=O)[C@@H]3CC[C@H]12` yielded a composite z-score of 0.857. Same read-out and setting: in the case of `COC(=O)[C@H](C)NC(=O)CCC1CC(OC(=O)NCc2ccc3c(c2)OCO3)CC2(CCCC(COC(=O)NCCc3ccc(Cl)cc3)O2)O1` (stereo partly specified) it was 1.22; in that of `COC(=O)[C@H](C)NC(=O)CCC1CC(OC(=O)NCCc2ccc(F)cc2)CC2(CCCC(COC(=O)NCC3CCCCC3)O2)O1` (stereo partly specified), 0.608; in that of `CCN1C(=O)[C@H]2[C@H]3[C@H](O)[C@H](O)CC(=NO[C@H](C)c4cn([C@H](CO)Cc5ccccc5)nn4)[C@@H]3CC[C@H]2C1=O`, 3.76. `CCN1C(C)=C(C(=O)OC)[C@@H](c2ccccc2)N2C(=O)[C@](O)(C(=O)OC)CC(C(C)=O)=C12` yielded a composite z-score of -1.01. `C=CC[C@@H]1C=C[C@H](ON=C(C)CCN2CCCCc3nc(C)c(C)cc32)[C@@H](CO)O1` had a composite z-score of -0.833. In turn, `CC(C)=NOC(C)CN1CCCCc2nc(C)c(C)cc21` (stereo unspecified) registered a composite z-score of 0.734.

The compound `CCOC(=O)[C@H](Cc1ccccc1)NC(=O)CCC1CC(OC(=O)NCCc2ccc(F)cc2)CC2(CCCC(COC(=O)NCCOc3ccccc3)O2)O1` (stereo partly specified) displayed a composite z-score of 0.569.

Compound `Cc1ccc(S(=O)(=O)N[C@@H]2COC(=O)CC=C[C@@H](C)[C@H](NS(=O)(=O)c3ccc(C)cc3)COC(=O)[C@H](C)NC(=O)CC=C[C@H]2C)cc1` yielded a composite z-score of -0.563. Compound `CCOC(=O)CCN1C(=O)[C@H]2[C@H]3[C@H](O)[C@H](O)CC(=NOCC(C)C)[C@@H]3CC[C@H]2C1=O` registered a composite z-score of -0.957. For the compound `CC(=O)OC[C@H]1O[C@H](CCON=C(C)CCN2CCCc3nc(C)c(C)cc32)C=C[C@@H]1OC(C)=O`, the composite z-score was determined as 1.22. The compound `Cc1cc2c(nc1C)CCCCN2CC(O)CN1CCCc2nc(-c3ccc(Br)cc3)ccc21` (stereo unspecified) came in with a composite z-score of 0.819. Same read-out and setting: the result for `CC(C)(C)N1C(=O)[C@H]2[C@@H]3C(=CC[C@H]2C1=O)C(=O)[C@H]1O[C@H]1[C@H]3O` reads 0.23; that for `CC(CCN1CCCc2nc(C)c(C)cc21)=NOC[C@@H](C)[C@H](OCc1ccccc1)C(C)C`, 2.52. On the same count and under the same terms, in the case of `CON=C(C)CCC(=O)OC[C@H]1O[C@H](C#Cc2ccccc2)C=C[C@@H]1Oc1ccc(C)cc1` it was 0.377. `C[C@@H]1CC[C@@H](C(=O)O)N[C@H]1c1cccc(N2CCOCC2)c1`: the composite z-score is 0.06. The compound `O=C1C2=CC[C@H]3C(=O)N(C4CCCCC4)C(=O)[C@H]3[C@H]2[C@H](O)[C@@H]2O[C@H]12` registered a composite z-score of -0.242. In the case of `CCOC(=O)[C@H](Cc1ccccc1)NC(=O)CCC1CC(OC(=O)NCCc2ccc(F)cc2)CC2(CCCC(COC(=O)NCc3cccc(C(F)(F)F)c3)O2)O1` (stereo partly specified), the composite z-score was 0.554.

In turn, `O=C1[C@H]2[C@H]3[C@H](O)[C@H](O)CC(=NO[C@@H]4O[C@H](CO)[C@@H](O)[C@H](O)[C@H]4O)[C@H]3CC[C@H]2C(=O)N1C[C@@H]1CCCO1` returned a composite z-score of -0.0286.

For the compound `CC(CCC(=O)OC[C@H]1O[C@H](C#Cc2ccccc2)C=C[C@@H]1Oc1ccc(C)cc1)=NOC[C@@H](C)[C@H](OCc1ccccc1)C(C)C`, the composite z-score stood at 0.0009. The same measure, in the same setting: the result for `C[C@@H]1CC[C@H]2C(=O)OC(Cc3ccccc3)CN2[C@H]1c1ccc(Br)cc1` (stereo partly specified) reads 0.227; that for `COC(=O)CC=C[C@@H](C)[C@@H](C=NOC[C@@H](O)COCc1ccco1)OC`, 1.46. On the same count and under the same terms, in the case of `CCc1cc2c(nc1CC)CCN(CCC(C)=NOC[C@@H](C)[C@H](OCc1ccccc1)C(C)C)C2` it was 2.64. In turn, `O=C1C2=CC[C@H]3C(=O)N(C[C@@H]4CCCO4)C(=O)[C@H]3[C@H]2[C@H](O)[C@@H]2O[C@H]12` registered a composite z-score of 0.286. Same read-out and setting: in the case of `CCOC(=O)CCN1C(=O)[C@H]2[C@H]3[C@H](O)[C@H](O)CC(=NNC(=O)OCC)[C@H]3CC[C@H]2C1=O` it was 0.307. Take `COc1ccc2c(c1)O[C@@H](c1cccc(C(F)(F)F)c1)[C@H](O)C2=O`: the composite z-score was 0.0408. The compound `COC(=O)CC=C[C@@H](C)[C@@H](C=NOC(C)CN1CCCCc2nc(C)c(C)cc21)NS(=O)(=O)c1ccc(C)cc1` (stereo partly specified) yielded a composite z-score of 0.0454. On the same count and under the same terms, in the case of `CCOC(=O)[C@H](Cc1ccccc1)NC(=O)CCC1CC(OC(=O)NCc2cccc3ccccc23)CC2(CCCC(COC(=O)NCCc3ccccc3OC)O2)O1` (stereo partly specified) it was 0.704; in that of `O=C1C=C[C@@H](O)[C@@H]2[C@@H]3C(=O)N(c4cccc(Oc5ccccc5)c4)C(=O)[C@@H]3CC[C@@H]12`, 0.959; in that of `O=C1C=C[C@@H](O)[C@@H]2[C@@H]3C(=O)N(Cc4ccccc4)C(=O)[C@@H]3CC[C@@H]12`, 0.0502.

As to `COC(=O)[C@H](C)NC(=O)CCC1CC(OC(=O)NCc2ccc3c(c2)OCO3)CC2(CCCC(COC(=O)NCc3ccccc3)O2)O1` (stereo partly specified), the composite z-score amounted to 0.554. `COc1ccc(COC(=O)NN=C2C[C@@H](O)[C@@H](O)[C@@H]3[C@@H]4C(=O)N(C(C)(C)C)C(=O)[C@@H]4CC[C@@H]23)cc1` came in with a composite z-score of 0.839.
